Reference: the supplement of paper PMC12636033
± gives the standard deviation of the averaged measurements. Over roughly 33,000 sequences, “E-score (rank enrichment, -0.5 to 0.5)” has its median near -0.0028; the highest 2% begin near 0.23. For the sample, the highest values were picked, then their nearest neighbours and some sequences at random.

tested on: 2Sb-muMax20 (muMax20 with two 1,3-bis(methyl)benzene Cys staples, A13C/A17C and Q88C/A92C, C-terminal Lys); assay: PBM 8-mer E-score (E-score (rank enrichment, -0.5 to 0.5)); higher = stronger preferential binding
Method: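 Protein binding microarray (universal PBM chip covering all 10-mers in fixed probe flanks) with chemically synthesized human Max(13-93) bHLH-LZ analogs (not full-length Max) bearing noncanonical residues (hArg, Tha, Aib, Nle at 65) and aromatic Cys staples. Read-out per 8-mer (and its reverse complement): E-score (rank-based enrichment, -0.5 to 0.5) and Z-score of median probe intensity.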

In order of falling “PBM 8-mer E-score” value:
1. CACGTGCA  0.417 ± 0.026
2. ATACGTAT  0.407 ± 0.031
3. CACGTGCG  0.39 ± 0.022
4. CACGTGCC  0.377 ± 0.015
5. TCCCCAAA  0.372 ± 0.029
6. TTCCCCAA  0.32 ± 0.021
7. CTCCCCAA  0.309 ± 0.072
8. AATCAACA  0.308 ± 0.015
9. ATCCCCAC  0.301 ± 0.04
10. ATCCCCAA  0.301 ± 0.04
11. CTCCCCAC  0.292 ± 0.041
12. ATCCCCTA  0.2799 ± 0.00079
13. ACAGAAAG  0.278 ± 0.04
14. CATAGATA  0.277 ± 0.041
15. ATAAGGAT  0.277 ± 0.0071
16. AATTGAAA  0.272 ± 0.014
17. ACAAATGG  0.266 ± 0.032
18. ATCCCCTC  0.2637 ± 0.0019
19. ACAAAACG  0.262 ± 0.006
20. TCCCCACA  0.261 ± 0.055
21. AGAAATGG  0.251 ± 0.033
22. ACTTAAGT  0.246 ± 0.033
23. AGCTTCTC  0.245 ± 0.00095
24. TAAGTGCA  0.243 ± 0.008
25. ACAGCAAG  0.24 ± 0.03
26. AATTAAGT  0.24 ± 0.005
27. ACAAAATG  0.238 ± 0.039
28. AATTAAAT  0.235 ± 0.011
29. GCATAGTA  0.234 ± 0.05
30. AGAAATAG  0.232 ± 0.034
31. ATTTGTTG  0.232 ± 0.0078
32. CAATCACG  0.231 ± 0.021
33. AATGACCC  0.231 ± 0.0025
34. ATAAGGTC  0.231 ± 0.014
35. TAGTTGAA  0.23 ± 0.012
36. AATTGAAT  0.229 ± 0.021
37. AATTAAGA  0.216 ± 0.038
38. TATAGATA  0.213 ± 0.042
39. AAATCACA  0.199 ± 0.0051
40. TACGTACA  0.198 ± 0.0031
41. GCTAGAAA  0.197 ± 0.055
42. ACAAAATA  0.193 ± 0.13
43. CATATGCG  0.192 ± 0.0076
44. AATTAAAC  0.19 ± 0.065
45. ATTTGTTA  0.187 ± 0.0095
46. TACTGGAA  0.187 ± 0.013
47. CCGCATAA  0.184 ± 0.0044
48. CTCCCCTA  0.182 ± 0.019
49. AGAAATGC  0.177 ± 0.015
50. ATAGCAAA  0.1715 ± 0.0012
51. CTCCCCAG  0.162 ± 0.085
52. TACGTGCA  0.1615 ± 0.00067
53. CCATAGTA  0.161 ± 0.049
54. AAAAAGTT  0.16 ± 0.014
55. ATACGTAC  0.16 ± 0.0041
56. AACGTGCG  0.152 ± 0.016
57. ATGCGTAG  0.151 ± 0.017
58. ACGTGGAC  0.15 ± 0.054
59. ATTTGTTC  0.15 ± 0.058
60. ACAAATGT  0.148 ± 0.026
61. CTCCCCTC  0.147 ± 0.072
62. ACATAGTA  0.141 ± 0.013
63. CCTGTTTA  0.137 ± 0.0084
64. AATTAAAG  0.133 ± 0.025
65. ATAAGGTA  0.132 ± 0.044
66. ACAAAACC  0.13 ± 0.14
67. ATTTTAAA  0.126 ± 0.03
68. ACAGAAAC  0.126 ± 0.0055
69. ACTTCTTA  0.125 ± 0.057
70. GATCTCCC  0.122 ± 0.056
71. GAAGTGCA  0.122 ± 0.077
72. AATTAAGC  0.121 ± 0.063
73. ATCCCCAT  0.118 ± 0.011
74. TTAATGAA  0.115 ± 0.088
75. ATACGTAA  0.115 ± 0.0061
76. ACGCCCCT  0.109 ± 0.11
77. CTGACTTA  0.107 ± 0.048
78. GTAGAAAA  0.0997 ± 0.012
79. AACGTGCA  0.0984 ± 0.068
80. CAAGGCAA  0.0983 ± 0.056
81. ACAGCAAT  0.0979 ± 0.018
82. TATCAACA  0.0969 ± 0.067
83. GTCCCCTA  0.093 ± 0.011
84. CAATCACA  0.0918 ± 0.051
85. AGAAATAT  0.0844 ± 0.12
86. ACAGAAAA  0.083 ± 0.044
87. CAATGCAA  0.0811 ± 0.012
88. AAAGTGCA  0.0798 ± 0.0049
89. CCCCCACG  0.0751 ± 0.11
90. CTCGTATC  0.0723 ± 0.026
91. ACAAAATC  0.0704 ± 0.00074
92. GTCCCCAC  0.0697 ± 0.074
93. ATGCACTG  0.062 ± 9.2e-05
94. TATAGCGA  0.0513 ± 0.037
95. ACTGCAGC  0.0488 ± 0.072
96. AAAGAGGG  0.0479 ± 0.037
97. AATAGCTC  0.0405 ± 0.046
98. ATCCCCAG  0.0369 ± 0.07
99. GTCCCCAA  0.0368 ± 0.035
100. GCCCTGTA  0.032 ± 0.063
101. ATCGCTCA  0.0207 ± 0.008
102. CGTTCTAC  0.0207 ± 0.027
103. AGTGGTAT  0.0204 ± 0.062
104. AGAAATAC  0.0203 ± 0.03
105. CCCATTGA  0.02 ± 0.063
106. ATACTGCG  0.0194 ± 0.043
107. CCTCTACA  0.0181 ± 0.028
108. AACAGTTC  0.0164 ± 0.036
109. CTAAGGTC  0.0156 ± 0.022
110. TTCCCAAA  0.0153 ± 0.013
111. AAGTTGAA  0.0152 ± 0.0042
112. AACGTGCC  0.0151 ± 0.03
113. CAGTTGAA  0.0124 ± 0.054
114. ACTTAAGA  0.00227 ± 0.079
115. GGAAAGCC  -0.00378 ± 0.093
116. AACAGATA  -0.0213 ± 0.017
117. ATAAGGAC  -0.0224 ± 0.047
118. AGCTTCTA  -0.0235 ± 0.043
119. GCCGGTTA  -0.0245 ± 0.051
120. AGAGAAGG  -0.029 ± 0.046
121. GATAGATA  -0.0327 ± 0.03
122. CCAAAACG  -0.0328 ± 0.043
123. AATTGAAC  -0.0329 ± 0.083
124. ATTGCTAA  -0.034 ± 0.043
125. ACCGTAGC  -0.0428 ± 0.011
126. CTACCGAC  -0.0505 ± 0.014
127. CAGACATG  -0.0511 ± 0.076
128. AGGAAGGC  -0.0526 ± 0.077
129. ACAGCAAC  -0.0541 ± 0.075
130. ACCGCTAT  -0.0561 ± 0.049
131. CGTCTCCA  -0.0564 ± 0.02
132. AAGGAATC  -0.0571 ± 0.08
133. ACGCAACC  -0.0577 ± 0.0052
134. GTGCTAAC  -0.0619 ± 0.0065
135. ATCCCGAG  -0.0644 ± 0.021
136. GGGATCCA  -0.0748 ± 0.046
137. ATAAGGAA  -0.0755 ± 0.029
138. AGTCTGAC  -0.0779 ± 0.015
139. AATGACCG  -0.0804 ± 0.021
140. AGAAATGA  -0.0864 ± 0.0095
141. GATCGAGA  -0.0884 ± 0.04
142. ACCTCTGA  -0.0896 ± 0.0083
143. CCAAATGG  -0.0949 ± 0.091
144. GGAGGACA  -0.0957 ± 0.0057
145. ACTCGGAA  -0.104 ± 0.083
146. ATTGTAGC  -0.106 ± 0.0083
147. ACCTGCGC  -0.114 ± 0.011
148. AGTTCGTA  -0.119 ± 0.064
149. AGCTTCTG  -0.127 ± 0.071
150. CCCAGCGA  -0.132 ± 0.046
151. ACTTAAGC  -0.134 ± 0.061
152. GATCAACA  -0.139 ± 0.023
153. CTCCCCCA  -0.142 ± 0.09
154. GCGAAGCC  -0.143 ± 0.0091
155. AGGACAGG  -0.1548 ± 0.00025
156. GATGACCC  -0.157 ± 0.019
157. ATCCCCCA  -0.171 ± 0.032
158. GACGTGCC  -0.174 ± 0.023
159. AGGTGCAG  -0.176 ± 0.029
160. AGTCTCTG  -0.178 ± 0.037
161. TCCCCCAA  -0.179 ± 0.0084
162. CTCTCCAG  -0.198 ± 0.013
163. CCCGTGCG  -0.206 ± 0.01
164. CCCCCAAA  -0.215 ± 0.027
165. ATCGGATC  -0.225 ± 0.064
166. CCCCCCAC  -0.238 ± 0.085
167. ACCGTGAG  -0.24 ± 0.025
168. CAGGGGGG  -0.241 ± 0.072
169. CCCCCACA  -0.26 ± 0.052
170. CTGGGGGC  -0.289 ± 0.044
171. CCAGGGGG  -0.31 ± 0.076
172. ATCCCCCC  -0.321 ± 0.063
